# Assay results reported in the supplement of paper PMC10037445.
# Where “and” joins values, the source holds several entries; their conditions need not be identical. Equal entries are not always repeated. Whole data set: some 2,900 compounds, median “NF-kB SEAP reporter activity, fold change vs agonist alone” near 0.99, cut for the highest 2% near 2.6. This excerpt belongs to a sample that is enriched for the highest values.
# Tests used:
# RAW-Dual [1] = test: NF-kB SEAP reporter activity, fold change vs agonist alone; cytotoxicity flag (confluency mask): not cytotoxic; higher = enhanced NF-kB activity
# In short: (§1)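 Library stock was pin-tooled at 50 nL into 384-well plates of RAW-Dual macrophages (50,000 cells/well, DMEM), followed 1 h later by a PRR agonist, and the cells were kept at 37 °C, 5% CO2. Supernatant collected after 20 hours was read for IRF by QuantiLuc luminescence and for NF-κB by QuantiBlue absorbance at 620 nm. Reporter activity is fold change over agonist-alone wells, and a well counted as cytotoxic when its IncuCyte confluency was below 70% of agonist controls in both mask sets.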
# RAW-Dual [2] = test: NF-kB SEAP reporter activity, fold change vs agonist alone; higher = enhanced NF-kB activity
# In short: as §1
# RAW-Dual [3] = test: NF-kB SEAP reporter activity, fold change vs agonist alone; cytotoxicity flag (confluency mask): cytotoxic (confluency <70% of control); higher = enhanced NF-kB activity
# In short: as §1
# [4] = agonist: ODN 1826 (TLR9) 0.5 ug/mL
# [5] = agonist: Pam2CSK4 (TLR2/6) 0.1 ug/mL
# [6] = agonist: Pam3CSK4 (TLR2/1) 0.1 ug/mL
# [7] = library stock concentration (final ~1000-fold dilution): 10 mM, cytotoxicity flag (confluency mask): not cytotoxic, agonist: Imiquimod (TLR7) […]
# [8] = library stock concentration (final ~1000-fold dilution): 10 mM, cytotoxicity flag (confluency mask): not cytotoxic, agonist: MPLA (TLR4) […]
smiles,measurement,setting,value
CC(C)(C)c1[nH]cnc1C=c1[nH]c(=O)c(=Cc2ccccc2)[nH]c1=O (library stock concentration (final ~1000-fold dilution): 10 mM),NF-kB SEAP reporter activity,RAW-Dual [1]; agonist: LPS (TLR4) 0.1 ug/mL,6.1
same,NF-kB SEAP reporter activity,RAW-Dual [1]; [4],3.37
same,NF-kB SEAP reporter activity,RAW-Dual [1]; [5],2.02
same,NF-kB SEAP reporter activity,RAW-Dual [1]; [6],2.3
CC(C)(C)c1[nH]cnc1C=c1[nH]c(=O)c(=Cc2ccccc2)[nH]c1=O,NF-kB SEAP reporter activity,RAW-Dual [2]; [7],2.47
same,NF-kB SEAP reporter activity,RAW-Dual [2]; [8],2.5
O=C(Nc1ccc(O)c(C(=O)O)c1)c1cccc(NC(=O)c2ccco2)c1 (library stock concentration (final ~1000-fold dilution): 10 mM),NF-kB SEAP reporter activity,RAW-Dual [1]; agonist: LPS (TLR4) 0.1 ug/mL,0.971
same,NF-kB SEAP reporter activity,RAW-Dual [1]; [4],0.895
same,NF-kB SEAP reporter activity,RAW-Dual [1]; [5],1.05
same,NF-kB SEAP reporter activity,RAW-Dual [1]; [6],1.06
O=C(Nc1ccc(O)c(C(=O)O)c1)c1cccc(NC(=O)c2ccco2)c1,NF-kB SEAP reporter activity,RAW-Dual [2]; [7],0.942
same,NF-kB SEAP reporter activity,RAW-Dual [2]; [8],0.969
Cl.Cl.c1cc(-c2nc3ccc(OCCCN4CCCC4)cc3o2)ccc1OCCCN1CCCC1,NF-kB SEAP reporter activity,"RAW-Dual [2]; library stock concentration (final ~1000-fold dilution): 1 mM, cytotoxicity flag (confluency mask): not cytotoxic, agonist: Imiquimod (TLR7) […]",1.27
same,NF-kB SEAP reporter activity,"RAW-Dual [2]; library stock concentration (final ~1000-fold dilution): 1 mM, cytotoxicity flag (confluency mask): not cytotoxic, agonist: MPLA (TLR4) […]",1.08
Cl.Cl.c1cc(-c2nc3ccc(OCCCN4CCCC4)cc3o2)ccc1OCCCN1CCCC1 (library stock concentration (final ~1000-fold dilution): 1 mM),NF-kB SEAP reporter activity,RAW-Dual [1]; agonist: LPS (TLR4) 0.1 ug/mL,0.935
same,NF-kB SEAP reporter activity,RAW-Dual [1]; [4],0.224
same,NF-kB SEAP reporter activity,RAW-Dual [1]; [5],1.11
same,NF-kB SEAP reporter activity,RAW-Dual [1]; [6],1.06
COc1ccccc1C(=O)Nc1cc2c(cc1N1CCNCC1C)n(C)c(=O)n2C (configuration not stated) (library stock concentration (final ~1000-fold dilution): 10 mM),NF-kB SEAP reporter activity,RAW-Dual [1]; agonist: LPS (TLR4) 0.1 ug/mL,1.48
same,NF-kB SEAP reporter activity,RAW-Dual [1]; [4],0.383
same,NF-kB SEAP reporter activity,RAW-Dual [1]; [5],0.997
same,NF-kB SEAP reporter activity,RAW-Dual [1]; [6],0.973
COc1ccccc1C(=O)Nc1cc2c(cc1N1CCNCC1C)n(C)c(=O)n2C (configuration not stated),NF-kB SEAP reporter activity,RAW-Dual [2]; [7],1.01
same,NF-kB SEAP reporter activity,RAW-Dual [2]; [8],1.37
CCOC(=O)C(CCc1ccccc1)NC1CSC(c2cccs2)CN(CC(=O)O)C1=O.Cl (configuration not stated) (library stock concentration (final ~1000-fold dilution): 10 mM),NF-kB SEAP reporter activity,RAW-Dual [1]; agonist: LPS (TLR4) 0.1 ug/mL,0.869
same,NF-kB SEAP reporter activity,RAW-Dual [1]; [4],1.04
same,NF-kB SEAP reporter activity,RAW-Dual [1]; [5],0.946
same,NF-kB SEAP reporter activity,RAW-Dual [1]; [6],1.15
CCOC(=O)C(CCc1ccccc1)NC1CSC(c2cccs2)CN(CC(=O)O)C1=O.Cl (configuration not stated),NF-kB SEAP reporter activity,RAW-Dual [2]; [7],1.01
same,NF-kB SEAP reporter activity,RAW-Dual [2]; [8],1.01
COc1ccc(-c2nc3cc(C4=NNC(=O)CC4C)ccc3[nH]2)cc1 (configuration not stated) (library stock concentration (final ~1000-fold dilution): 10 mM),NF-kB SEAP reporter activity,RAW-Dual [1]; agonist: LPS (TLR4) 0.1 ug/mL,1.3
same,NF-kB SEAP reporter activity,RAW-Dual [1]; [4],2.47
same,NF-kB SEAP reporter activity,RAW-Dual [1]; [5],1.8
same,NF-kB SEAP reporter activity,RAW-Dual [1]; [6],1.7
NC(=O)c1ccc(-c2nc(-c3ccc4c(c3)OCCO4)c(-c3ccccn3)[nH]2)cc1 (library stock concentration (final ~1000-fold dilution): 10 mM),NF-kB SEAP reporter activity,RAW-Dual [1]; agonist: LPS (TLR4) 0.1 ug/mL,1.81
same,NF-kB SEAP reporter activity,RAW-Dual [1]; [4],1.29
same,NF-kB SEAP reporter activity,RAW-Dual [1]; [5],1.25
same,NF-kB SEAP reporter activity,RAW-Dual [1]; [6],0.913
NC(=O)c1ccc2[nH]c(-c3ccc(Oc4ccc(Cl)cc4)cc3)nc2c1,NF-kB SEAP reporter activity,RAW-Dual [2]; [7],1.47
same,NF-kB SEAP reporter activity,RAW-Dual [2]; [8],2.09
NC(=O)c1ccc2[nH]c(-c3ccc(Oc4ccc(Cl)cc4)cc3)nc2c1 (library stock concentration (final ~1000-fold dilution): 10 mM),NF-kB SEAP reporter activity,RAW-Dual [1]; agonist: LPS (TLR4) 0.1 ug/mL,1.71
same,NF-kB SEAP reporter activity,RAW-Dual [1]; [4],1.59
same,NF-kB SEAP reporter activity,RAW-Dual [1]; [5],2.1
same,NF-kB SEAP reporter activity,RAW-Dual [1]; [6],3.55
NC(=O)c1ccc(-c2nc(-c3ccc4c(c3)OCCO4)c(-c3ccccn3)[nH]2)cc1,NF-kB SEAP reporter activity,RAW-Dual [2]; [7],0.743
same,NF-kB SEAP reporter activity,RAW-Dual [2]; [8],1.45
COc1ccc(-c2nc3cc(C4=NNC(=O)CC4C)ccc3[nH]2)cc1 (configuration not stated),NF-kB SEAP reporter activity,RAW-Dual [2]; [7],1.67
same,NF-kB SEAP reporter activity,RAW-Dual [2]; [8],1.34
Cl.Cl.Fc1cc(-c2cccc3ncc(-c4cnn(C5CCNCC5)c4)nc23)cc(F)c1CN1CCOCC1 (library stock concentration (final ~1000-fold dilution): 10 mM),NF-kB SEAP reporter activity,RAW-Dual [1]; agonist: LPS (TLR4) 0.1 ug/mL,0.349
same,NF-kB SEAP reporter activity,RAW-Dual [1]; [4],0.924
same,NF-kB SEAP reporter activity,RAW-Dual [1]; [5],0.147
same,NF-kB SEAP reporter activity,RAW-Dual [1]; [6],0.912
Cl.Cl.Fc1cc(-c2cccc3ncc(-c4cnn(C5CCNCC5)c4)nc23)cc(F)c1CN1CCOCC1,NF-kB SEAP reporter activity,RAW-Dual [2]; [7],0.92
same,NF-kB SEAP reporter activity,RAW-Dual [2]; [8],0.944
CCOC(=O)C(CCc1ccccc1)NC(C)C(=O)N1C(=O)N(C)CC1C(=O)O.Cl (configuration not stated) (library stock concentration (final ~1000-fold dilution): 10 mM),NF-kB SEAP reporter activity,RAW-Dual [1]; agonist: LPS (TLR4) 0.1 ug/mL,1.2
same,NF-kB SEAP reporter activity,RAW-Dual [1]; [4],0.98
same,NF-kB SEAP reporter activity,RAW-Dual [1]; [5],0.83
same,NF-kB SEAP reporter activity,RAW-Dual [1]; [6],1.03
CCOC(=O)C(CCc1ccccc1)NC(C)C(=O)N1C(=O)N(C)CC1C(=O)O.Cl (configuration not stated),NF-kB SEAP reporter activity,RAW-Dual [2]; [7],0.962
same,NF-kB SEAP reporter activity,RAW-Dual [2]; [8],0.927
CCC(C)C(=O)OC1CCC=C2C=CC(C)C(CCC3CC(O)CC(=O)O3)C21 (configuration not stated),NF-kB SEAP reporter activity,RAW-Dual [2]; [7],2.3
same,NF-kB SEAP reporter activity,RAW-Dual [2]; [8],1.97
CCC(C)C(=O)OC1CCC=C2C=CC(C)C(CCC3CC(O)CC(=O)O3)C21 (configuration not stated) (library stock concentration (final ~1000-fold dilution): 10 mM),NF-kB SEAP reporter activity,RAW-Dual [1]; agonist: LPS (TLR4) 0.1 ug/mL,3.69
same,NF-kB SEAP reporter activity,RAW-Dual [1]; [4],2.68
same,NF-kB SEAP reporter activity,RAW-Dual [1]; [5],1.45
same,NF-kB SEAP reporter activity,RAW-Dual [1]; [6],2.12
CCC(C)C(=O)OC1CC(C)C=C2C=CC(C)C(CCC3CC(O)CC(=O)O3)C21 (configuration not stated) (library stock concentration (final ~1000-fold dilution): 10 mM),NF-kB SEAP reporter activity,RAW-Dual [1]; agonist: LPS (TLR4) 0.1 ug/mL,3.33
same,NF-kB SEAP reporter activity,RAW-Dual [1]; [4],2.62
same,NF-kB SEAP reporter activity,RAW-Dual [1]; [5],1.93
same,NF-kB SEAP reporter activity,RAW-Dual [1]; [6],3.02
CCC(C)(C)C(=O)OC1CC(C)C=C2C=CC(C)C(CCC3CC(O)CC(=O)O3)C21 (configuration not stated) (library stock concentration (final ~1000-fold dilution): 10 mM),NF-kB SEAP reporter activity,RAW-Dual [3]; agonist: LPS (TLR4) 0.1 ug/mL,2.35
same,NF-kB SEAP reporter activity,RAW-Dual [3]; [4],2.44
same,NF-kB SEAP reporter activity,RAW-Dual [3]; [5],2.12
same,NF-kB SEAP reporter activity,RAW-Dual [3]; [6],3.35
CCC(C)(C)C(=O)OC1CC(C)C=C2C=CC(C)C(CCC3CC(O)CC(=O)O3)C21 (configuration not stated),NF-kB SEAP reporter activity,"RAW-Dual [2]; library stock concentration (final ~1000-fold dilution): 10 mM, cytotoxicity flag (confluency mask): cytotoxic (confluency <70% of control), agonist: Imiquimod (TLR7) […]",2.53
same,NF-kB SEAP reporter activity,"RAW-Dual [2]; library stock concentration (final ~1000-fold dilution): 10 mM, cytotoxicity flag (confluency mask): cytotoxic (confluency <70% of control), agonist: MPLA (TLR4) […]",1.95
CCC(C)C(=O)OC1CC(C)C=C2C=CC(C)C(CCC3CC(O)CC(=O)O3)C21 (configuration not stated),NF-kB SEAP reporter activity,RAW-Dual [2]; [7],2.54
same,NF-kB SEAP reporter activity,RAW-Dual [2]; [8],1.94
CCC(C)C(=O)OC1CC(O)C=C2C=CC(C)C(CCC(O)CC(O)CC(=O)O)C21 (configuration not stated) (library stock concentration (final ~1000-fold dilution): 10 mM),NF-kB SEAP reporter activity,RAW-Dual [1]; agonist: LPS (TLR4) 0.1 ug/mL,1.01 and 1.04
same,NF-kB SEAP reporter activity,RAW-Dual [1]; [4],1 and 1.02
same,NF-kB SEAP reporter activity,RAW-Dual [1]; [5],1.08 and 1.05
same,NF-kB SEAP reporter activity,RAW-Dual [1]; [6],0.841 and 1.15
